The test system of this assay is AmpC beta-lactamase (E. coli). The assay can be described thus: AmpC inhibition relative to DMSO; higher = more inhibition. As to the method:
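Aggregation counter-screen: inhibition of E. coli AmpC beta-lactamase (5 nM, nitrocefin substrate, 50 mM sodium phosphate pH 7.0, RT, 5 min) by KAT inhibitors at 4, 11, 33 and 100 uM, with or without 0.01% Triton X-100. Percent inhibition is relative to DMSO controls. Four technical replicates.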

Where [1] appears, read: 4 µM, detergent: 0.01% Triton X-100.
[2] abbreviates: 11 µM, detergent: 0.01% Triton X-100.
Where [3] appears, read: 33 µM, detergent: 0.01% Triton X-100.
[4] abbreviates: 100 µM, detergent: 0.01% Triton X-100.
The mark [5] stands for this setting: 100 µM, detergent: no detergent.

± gives the standard deviation of the averaged measurements.

Consider `CCCCCOc1ccc(/C=C\c2cccc(O)c2C(=O)O)cc1`, for which the AmpC inhibition reads like this: under setting [1], -1.02 ± 4.7%; (4 µM, detergent: no detergent) -1.47 ± 3.3%; under setting [2], 7.71 ± 5.1%; (11 µM, detergent: no detergent) 27.2 ± 7.2%; under setting [3], 5.08 ± 5.7%; (33 µM, detergent: no detergent) 69 ± 16%. The AmpC inhibition reads like this: under setting [4], 14 ± 3%; under setting [5], 99.2 ± 1.4%.

With `Cc1cc(-c2ccccc2)cc(C(=O)NNS(=O)(=O)c2ccccc2)c1F`, the AmpC inhibition is, setting by setting: under setting [1], 10.3 ± 2.6%; (4 µM, detergent: no detergent) 7.83 ± 8%; under setting [2], 6.24 ± 2.3%; (11 µM, detergent: no detergent) 9.5 ± 7%; under setting [3], 1.15 ± 3%; (33 µM, detergent: no detergent) 15 ± 4.6%. The AmpC inhibition reads like this: under setting [4], 8.19 ± 9.7%; under setting [5], 53.4 ± 7.8%.

Regarding `CNC(=O)Nc1ccc2c(c1)CC[C@@]21OC(=O)N(CC(=O)N(Cc2ccc(F)cc2)[C@@H](C)C(F)(F)F)C1=O`, the AmpC inhibition is, setting by setting: under setting [1], 5.14 ± 2.9%; (4 µM, detergent: no detergent) -1.32 ± 9.8%; under setting [2], 5.67 ± 2.5%; (11 µM, detergent: no detergent) 5.86 ± 3.8%; under setting [3], -0.581 ± 4.1%; (33 µM, detergent: no detergent) -6.17 ± 3.8%. The AmpC inhibition is, setting by setting: under setting [4], -3 ± 2.8%; under setting [5], -3.55 ± 4.8%.

For the compound `O=C(OCC)/C(C(OCC)=O)=C\CCCCCCCCCCCCCC`, the AmpC inhibition runs as follows: under setting [1], 5.31 ± 3.4%; (4 µM, detergent: no detergent) -0.349 ± 2.3%; under setting [2], 1.25 ± 19%; (11 µM, detergent: no detergent) 41.5 ± 10%; under setting [3], 6.47 ± 3.7%; (33 µM, detergent: no detergent) 50.3 ± 16%. For the same compound, the AmpC inhibition by setting is: under setting [4], 1.39 ± 4.3%; under setting [5], 86.8 ± 6.6%.

Consider `O=C(NNS(=O)(=O)c1ccccc1)c1cc(-c2ccnnc2)ccc1F`, for which the AmpC inhibition is, setting by setting: under setting [1], 9.2 ± 1.8%; (4 µM, detergent: no detergent) 2.19 ± 10%; under setting [2], 3.76 ± 1.8%; (11 µM, detergent: no detergent) 16.9 ± 8%; under setting [3], 3.27 ± 1.3%; (33 µM, detergent: no detergent) 5.35 ± 1.6%. Moreover, the AmpC inhibition was 12.2 ± 5.5% under setting [4] and 11.9 ± 7.5% under setting [5].

Values taken from the supplement of paper PMC10011410.
